Source: paper PMC11006913
Numbering of substitutions follows the chain as printed.

How the values were obtained:
Experiment in all cases: PBM; 200 nM protein, PBS
Settings in all cases: dsDNA, one strand shown
PAX4 [1] = target: T1, PAX4 (Homo sapiens, UniProt O43316 9-242, R200K)
T1 sequence: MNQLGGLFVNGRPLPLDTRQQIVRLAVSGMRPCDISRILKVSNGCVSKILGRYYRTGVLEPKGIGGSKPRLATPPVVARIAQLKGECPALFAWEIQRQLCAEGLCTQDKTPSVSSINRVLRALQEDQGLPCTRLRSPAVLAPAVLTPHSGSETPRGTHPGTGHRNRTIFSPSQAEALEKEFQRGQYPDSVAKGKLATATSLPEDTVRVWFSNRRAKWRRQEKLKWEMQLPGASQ

PAX4 [2] = target: T2, PAX4 (Homo sapiens, UniProt O43316 9-242)
T2 sequence: T1 sequence with K192R

PAX4 [3] = target: T3, PAX4 (Homo sapiens, UniProt O43316 9-242, R200Q)
T3 sequence: T1 sequence with K192Q

PAX4 [4] = target: T4, PAX4 (Homo sapiens, UniProt O43316 9-242, F177V)
T4 sequence: T1 sequence with F169V, K192R

PAX4 [5] = target: T5, PAX4 (Homo sapiens, UniProt O43316 9-242, F177Y)
T5 sequence: T1 sequence with F169Y, K192R

PAX4 [6] = target: T6, PAX4 (Homo sapiens, UniProt O43316 9-242, R227W)
T6 sequence: T1 sequence with K192R, R219W

CRX = CRX (Homo sapiens, UniProt O43186 26-111, R41L)
PRRX1 = PRRX1 (Homo sapiens, UniProt P54821 80-166, F113S)
HOXB6 = HOXB6 (Homo sapiens, UniProt P17509 132-218, K202E)
Chain of HOXB6 (P17509 132-218 K202E): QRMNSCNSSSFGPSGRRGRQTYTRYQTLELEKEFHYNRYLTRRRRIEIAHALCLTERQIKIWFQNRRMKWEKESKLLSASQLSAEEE

Chain of CRX (O43186 26-111 R41L): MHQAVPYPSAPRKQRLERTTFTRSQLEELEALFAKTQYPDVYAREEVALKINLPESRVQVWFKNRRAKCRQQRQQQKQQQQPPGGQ
Chain of PRRX1 (P54821 80-166 F113S): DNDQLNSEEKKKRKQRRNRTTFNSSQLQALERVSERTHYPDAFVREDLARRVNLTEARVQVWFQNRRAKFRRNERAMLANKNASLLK

Sequence: CGTTGGCC
- binding signal (PAX4 [1]): 9.3 upbm affinity estimate (log intensity, higher = more binding, comparable within an allelic series)
- binding signal (PAX4 [2]): 9.3 upbm affinity estimate (log intensity, higher = more binding, comparable within an allelic series)
- binding signal (PAX4 [3]): 9.53 upbm affinity estimate (log intensity, higher = more binding, comparable within an allelic series)
- binding signal (PAX4 [4]): 9.43 upbm affinity estimate (log intensity, higher = more binding, comparable within an allelic series)
- binding signal (PAX4 [5]): 9.4 upbm affinity estimate (log intensity, higher = more binding, comparable within an allelic series)
- binding signal (PAX4 [6]): 9.45 upbm affinity estimate (log intensity, higher = more binding, comparable within an allelic series)

Sequence: CGAATTAA
- binding signal (PAX4 [1]): 12 upbm affinity estimate (log intensity, higher = more binding, comparable within an allelic series)
- binding signal (PAX4 [2]): 12.6 upbm affinity estimate (log intensity, higher = more binding, comparable within an allelic series)
- binding signal (PAX4 [3]): 11.9 upbm affinity estimate (log intensity, higher = more binding, comparable within an allelic series)
- binding signal (PAX4 [4]): 10.6 upbm affinity estimate (log intensity, higher = more binding, comparable within an allelic series)
- binding signal (PAX4 [5]): 11.2 upbm affinity estimate (log intensity, higher = more binding, comparable within an allelic series)
- binding signal (PAX4 [6]): 11.1 upbm affinity estimate (log intensity, higher = more binding, comparable within an allelic series)

Sequence: CCGGGCTC
- binding signal (PAX4 [1]): 9.24 upbm affinity estimate (log intensity, higher = more binding, comparable within an allelic series)
- binding signal (PAX4 [2]): 9.31 upbm affinity estimate (log intensity, higher = more binding, comparable within an allelic series)
- binding signal (PAX4 [3]): 9.36 upbm affinity estimate (log intensity, higher = more binding, comparable within an allelic series)
- binding signal (PAX4 [4]): 9.17 upbm affinity estimate (log intensity, higher = more binding, comparable within an allelic series)
- binding signal (PAX4 [5]): 9.16 upbm affinity estimate (log intensity, higher = more binding, comparable within an allelic series)
- binding signal (PAX4 [6]): 9.23 upbm affinity estimate (log intensity, higher = more binding, comparable within an allelic series)

Sequence: TGGGCCCA
- binding signal (PAX4 [1]): 9.53 upbm affinity estimate (log intensity, higher = more binding, comparable within an allelic series)
- binding signal (PAX4 [2]): 9.41 upbm affinity estimate (log intensity, higher = more binding, comparable within an allelic series)
- binding signal (PAX4 [3]): 9.57 upbm affinity estimate (log intensity, higher = more binding, comparable within an allelic series)
- binding signal (PAX4 [4]): 9.2 upbm affinity estimate (log intensity, higher = more binding, comparable within an allelic series)
- binding signal (PAX4 [5]): 9.37 upbm affinity estimate (log intensity, higher = more binding, comparable within an allelic series)
- binding signal (PAX4 [6]): 9.35 upbm affinity estimate (log intensity, higher = more binding, comparable within an allelic series)

Sequence: GCGAGGCC
- binding signal (PAX4 [1]): 9.39 upbm affinity estimate (log intensity, higher = more binding, comparable within an allelic series)
- binding signal (PAX4 [2]): 9.4 upbm affinity estimate (log intensity, higher = more binding, comparable within an allelic series)
- binding signal (PAX4 [3]): 9.36 upbm affinity estimate (log intensity, higher = more binding, comparable within an allelic series)
- binding signal (PAX4 [4]): 9.18 upbm affinity estimate (log intensity, higher = more binding, comparable within an allelic series)
- binding signal (PAX4 [5]): 9.2 upbm affinity estimate (log intensity, higher = more binding, comparable within an allelic series)
- binding signal (PAX4 [6]): 9.27 upbm affinity estimate (log intensity, higher = more binding, comparable within an allelic series)

Sequence: CCAGCGCC
- binding signal (PAX4 [1]): 9.19 upbm affinity estimate (log intensity, higher = more binding, comparable within an allelic series)
- binding signal (PAX4 [2]): 9.3 upbm affinity estimate (log intensity, higher = more binding, comparable within an allelic series)
- binding signal (PAX4 [3]): 9.31 upbm affinity estimate (log intensity, higher = more binding, comparable within an allelic series)
- binding signal (PAX4 [4]): 9.31 upbm affinity estimate (log intensity, higher = more binding, comparable within an allelic series)
- binding signal (PAX4 [5]): 9.23 upbm affinity estimate (log intensity, higher = more binding, comparable within an allelic series)
- binding signal (PAX4 [6]): 9.33 upbm affinity estimate (log intensity, higher = more binding, comparable within an allelic series)

Sequence: AGCTGCCG
- binding signal (PAX4 [1]): 9.44 upbm affinity estimate (log intensity, higher = more binding, comparable within an allelic series)
- binding signal (PAX4 [2]): 9.42 upbm affinity estimate (log intensity, higher = more binding, comparable within an allelic series)
- binding signal (PAX4 [3]): 9.33 upbm affinity estimate (log intensity, higher = more binding, comparable within an allelic series)
- binding signal (PAX4 [4]): 9.27 upbm affinity estimate (log intensity, higher = more binding, comparable within an allelic series)
- binding signal (PAX4 [5]): 9.2 upbm affinity estimate (log intensity, higher = more binding, comparable within an allelic series)
- binding signal (PAX4 [6]): 9.31 upbm affinity estimate (log intensity, higher = more binding, comparable within an allelic series)

Sequence: GCGAATTA
- binding signal (PAX4 [1]): 11.6 upbm affinity estimate (log intensity, higher = more binding, comparable within an allelic series)
- binding signal (PAX4 [2]): 12.1 upbm affinity estimate (log intensity, higher = more binding, comparable within an allelic series)
- binding signal (PAX4 [3]): 11.5 upbm affinity estimate (log intensity, higher = more binding, comparable within an allelic series)
- binding signal (PAX4 [4]): 10.3 upbm affinity estimate (log intensity, higher = more binding, comparable within an allelic series)
- binding signal (PAX4 [5]): 10.8 upbm affinity estimate (log intensity, higher = more binding, comparable within an allelic series)
- binding signal (PAX4 [6]): 10.8 upbm affinity estimate (log intensity, higher = more binding, comparable within an allelic series)

Sequence: ATTACCCG
- binding signal (PAX4 [1]): 10.6 upbm affinity estimate (log intensity, higher = more binding, comparable within an allelic series)
- binding signal (PAX4 [2]): 11 upbm affinity estimate (log intensity, higher = more binding, comparable within an allelic series)
- binding signal (PAX4 [4]): 9.93 upbm affinity estimate (log intensity, higher = more binding, comparable within an allelic series)
- binding signal (PAX4 [5]): 9.92 upbm affinity estimate (log intensity, higher = more binding, comparable within an allelic series)
- binding signal (PAX4 [6]): 10.1 upbm affinity estimate (log intensity, higher = more binding, comparable within an allelic series)

Sequence: TAACTCAA
- binding signal (PAX4 [1]): 10.6 upbm affinity estimate (log intensity, higher = more binding, comparable within an allelic series)
- binding signal (PAX4 [2]): 10.7 upbm affinity estimate (log intensity, higher = more binding, comparable within an allelic series)
- binding signal (PAX4 [4]): 10.1 upbm affinity estimate (log intensity, higher = more binding, comparable within an allelic series)

Sequence: TGTATTAA
- binding signal (PAX4 [1]): 11.7 upbm affinity estimate (log intensity, higher = more binding, comparable within an allelic series)
- binding signal (CRX): 10.9 upbm affinity estimate (log intensity, higher = more binding, comparable within an allelic series)

Sequence: CATGTTAG
- binding signal (PAX4 [1]): 10.7 upbm affinity estimate (log intensity, higher = more binding, comparable within an allelic series)
- binding signal (PAX4 [2]): 10.8 upbm affinity estimate (log intensity, higher = more binding, comparable within an allelic series)
- binding signal (PAX4 [3]): 10.7 upbm affinity estimate (log intensity, higher = more binding, comparable within an allelic series)
- binding signal (PAX4 [4]): 10.1 upbm affinity estimate (log intensity, higher = more binding, comparable within an allelic series)
- binding signal (PAX4 [5]): 10.2 upbm affinity estimate (log intensity, higher = more binding, comparable within an allelic series)
- binding signal (PAX4 [6]): 10.3 upbm affinity estimate (log intensity, higher = more binding, comparable within an allelic series)

Sequence: ATAATGCG
- binding signal (PAX4 [1]): 11.6 upbm affinity estimate (log intensity, higher = more binding, comparable within an allelic series)
- binding signal (PAX4 [5]): 10.9 upbm affinity estimate (log intensity, higher = more binding, comparable within an allelic series)
- binding signal (PAX4 [6]): 10.9 upbm affinity estimate (log intensity, higher = more binding, comparable within an allelic series)

Sequence: AATTATAC
- binding signal (PRRX1): 11.1 upbm affinity estimate (log intensity, higher = more binding, comparable within an allelic series)
- binding signal (HOXB6): 9.99 upbm affinity estimate (log intensity, higher = more binding, comparable within an allelic series)
